Bioassay records as filed in PubChem.
M1 agonist = agonists of M1 muscarinic receptor; actives 3% (n = 64,000); B-score at 10 µM; CHO-M1 cells, Fluo-4 calcium fluorescence, agonist mode; active compounds read high; AID 626;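 active = fluorescence rise, raw or as B-score row- and column-corrected plate score, outside the 99.7% band of its plate's samples, either direction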
Cav32 inh = inhibitors of human Cav3.2 T-type calcium channel; B-score at 10 µM; Cav3.2-expressing cells, Fluo-4 calcium fluorescence FDSS; active compounds read low; actives 4% (n = 100,000); O95180;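 active = single-dose well whose peak fluorescence ratio is a statistical outlier from its plate by either plate-standardised score or position-corrected B-score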
M1 antag = blocks the rat M1 muscarinic receptor response to acetylcholine; P08482; CHO-M1 cells, Fluo-4 calcium, ACh EC80 antagonist mode; active compounds read low; B-score at 10 µM; actives 3.4% (n = 64,000);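 active = calcium fluorescence response, raw or row-and-column corrected B-score, differing from the plate sample mean either way at a set confidence level, mostly lower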
PLAP activator = activators of human placental alkaline phosphatase; activation fold at 20 µM; purified PLAP enzyme, luminescent substrate read-out; active compounds read high; AID 696; actives 1.2% (n = 96,000); in the data active = activation fold above about 2
Target sequence (P05187 whole entry, looked up): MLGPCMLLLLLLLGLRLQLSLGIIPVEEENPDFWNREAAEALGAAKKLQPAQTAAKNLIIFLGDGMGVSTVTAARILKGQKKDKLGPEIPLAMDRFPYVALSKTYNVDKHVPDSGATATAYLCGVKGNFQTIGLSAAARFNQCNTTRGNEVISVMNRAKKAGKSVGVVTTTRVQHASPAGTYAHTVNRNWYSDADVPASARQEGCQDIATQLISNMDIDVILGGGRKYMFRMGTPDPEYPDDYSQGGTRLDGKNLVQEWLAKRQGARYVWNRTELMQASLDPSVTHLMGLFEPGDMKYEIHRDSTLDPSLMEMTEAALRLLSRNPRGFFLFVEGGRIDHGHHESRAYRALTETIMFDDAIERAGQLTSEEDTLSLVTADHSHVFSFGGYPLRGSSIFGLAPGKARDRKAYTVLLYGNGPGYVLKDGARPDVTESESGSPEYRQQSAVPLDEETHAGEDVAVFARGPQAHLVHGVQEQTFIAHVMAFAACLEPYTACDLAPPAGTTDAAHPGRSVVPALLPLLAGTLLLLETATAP
M1 ag confirm = rat M1 muscarinic agonism, confirmation | shares compounds with M1 agonist | CHO-M1 cells, Fluo-4 calcium fluorescence, agonist mode; actives lie on both sides | fluorescence change (max-min) at 10 µM | actives 19% (n = 1,700);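 active = fluorescence change differs from the solvent-only DMSO control mean at a set confidence level in both duplicate runs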;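 note: an EC20 dose of acetylcholine follows compound addition during the same imaging run; raw fluorescence intensity difference in instrument units with no normalization to controls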
M4 ag counter = counter-screen for M1 agonists: activity at rat M4 receptor; actives 9% (n = 1,700); fluorescence change (max-min) at 10 µM; shares compounds with M1 agonist; CHO M4/Gqi5 cells, Fluo-4 calcium fluorescence, agonist mode; actives lie on both sides;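 active = fluorescence change differing from the plate's solvent-only control wells at 99.7% confidence in both duplicates, whether higher or lower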
* = called active by the depositor. An excerpt weighted towards active compounds, which were near 7.6% of everything screened.

What do the screens show for `CN1CC=C2C(C#N)=C(N)C(C#N)(C#N)C(c3ccncc3)C2C1` (stereo unspecified)?
M1 agonist: 78*; Cav32 inh: -1.04; M1 antag: -1.22; PLAP activator: 1; M1 ag confirm: 242*; M4 ag counter: 212*

What do the screens show for `COC(=O)C1=C(c2ccccc2)C[C@@H]2CC[C@H]1N2C(=O)NCc1cccc2ccccc12`?
Cav32 inh: -1.61

What do the screens show for `O=c1cccc2n1CC1CC2CN(c2ncnc3c2cnn3-c2ccc(Cl)cc2)C1` (stereo unspecified)?
M1 agonist: -3.55*; Cav32 inh: 0.717; M1 antag: 0.253; PLAP activator: 1.5

Results for COC(=O)C1=C(c2ccc(S(C)(=O)=O)cc2)C[C@@H]2CC[C@H]1N2C(=O)NCc1ccco1 ?
Cav32 inh: 1.15

What do the screens show for `CCCCn1c(O)c(C(C)=NCC2CCCO2)c(=O)[nH]c1=O` (stereo unspecified)?
Cav32 inh: 0.955; PLAP activator: 0.9

How did CCOC(=O)C1(c2ccccc2)CCN(CCC(C#N)(c2ccccc2)c2ccccc2)CC1 do in these assays?
Cav32 inh: -7.55*

What do the screens show for `COc1ccc(-n2c(=O)[nH]c3ccccc3c2=O)cc1`?
Cav32 inh: -0.0733; PLAP activator: 0.9

What do the screens show for `O=c1[nH]c(=O)n(CCc2ccc(F)cc2)c(O)c1C=NCCCn1ccnc1`?
M1 agonist: -0.693; Cav32 inh: 0.297; M1 antag: 0.253; PLAP activator: 1.4

How did O=C(Nc1ccc(Cl)cc1)O/N=C(\c1ccccc1)c1ccccn1 do in these assays?
Cav32 inh: -0.548; PLAP activator: 1.1

What do the screens show for `CCOC(=O)c1ccc(N2C(=O)CC(N3CCC(C#N)(c4ccccc4)CC3)C2=O)cc1` (stereo unspecified)?
M1 agonist: -0.543; Cav32 inh: 0.322; M1 antag: 0.133; PLAP activator: 1.1

Results for COc1cc(OC)cc(-n2nc(C(=O)N3CCC4(CC3)OCCO4)c3ccccc3c2=O)c1 ?
M1 agonist: 2.54; M1 antag: 0.117; PLAP activator: 1

Results for Cc1cc(C)n(CCOC(=O)C2C(C=C(Cl)Cl)C2(C)C)n1 (stereo unspecified) ?
M1 agonist: 0.0627; Cav32 inh: -6.62*; M1 antag: -0.906; PLAP activator: 1.6

How did O=S1(=O)CC2(N3CCOCC3)CCCCC21 (stereo unspecified) do in these assays?
M1 agonist: -0.332; Cav32 inh: -0.802; M1 antag: 0.357; PLAP activator: 1.1

How did O=C(Cn1ncc2c3ccccc3n(Cc3ccc(F)cc3)c2c1=O)N1CCC2(CC1)OCCO2 do in these assays?
M1 agonist: -0.0352; Cav32 inh: -7.98*; M1 antag: -0.124

How did CC[N+](C)(CC)CCCOC(=O)C(O)(c1ccccc1)C1CCCCC1 (stereo unspecified) do in these assays?
Cav32 inh: 0.0275

Results for CCN1CCN(C(=O)COc2ccc3c(c2)C(=O)CC2(CCN(C(C)=O)CC2)O3)CC1 ?
Cav32 inh: 0.0221; PLAP activator: 2.7*

Results for CCN1CCN(C(=O)COc2cc(=O)n(CC)c3ccccc23)CC1 ?
M1 agonist: 0.673; Cav32 inh: 0.214; M1 antag: 0.157; PLAP activator: 1.3

How did CC1CCN(S(=O)(=O)c2ccc(NN=C(C#N)C#N)cc2)CC1 do in these assays?
Cav32 inh: -8.41*; PLAP activator: 1.1

How did O[C@H]1C2CCC1C(N1CCCCC1)CC2 (stereo partly specified) do in these assays?
M1 agonist: -0.398; Cav32 inh: 0.461; M1 antag: 0.0366; PLAP activator: 1.1

What do the screens show for `O=C1NC(=O)C(CCc2ccncc2)(c2ccccc2)C(=O)N1`?
M1 agonist: -0.721; Cav32 inh: -0.458; M1 antag: 0.457; PLAP activator: 1

What do the screens show for `CCCC(=O)OCC[N+](C)(C)C`?
M1 agonist: 39.9*; Cav32 inh: 1.03; M1 antag: -7.65*; M1 ag confirm: 378*; M4 ag counter: 7.27

What do the screens show for `CC(C)CC12CN3CCN(CC(C3)C1O)C2` (stereo unspecified)?
M1 agonist: 1.12; Cav32 inh: -0.504; M1 antag: 1.39*; PLAP activator: 0.9

How did O=c1[nH]c(=O)n(CCC2=CCCCC2)c(O)c1C=NCCCn1ccnc1 do in these assays?
M1 agonist: -1.52; Cav32 inh: 1.29; M1 antag: -0.75; PLAP activator: 2.1*

How did COc1ccc(CCNC(C)CCc2ccc(OC)cc2)cc1 (stereo unspecified) do in these assays?
Cav32 inh: -0.426; PLAP activator: 1.5

What do the screens show for `COC(=O)C1=C(c2ccc(S(C)(=O)=O)cc2)C[C@@H]2CC[C@H]1N2C(=O)N1CCOCC1`?
Cav32 inh: 1.55

What do the screens show for `CCOC(=O)C1=C(C)OC(N)=C(C(=O)OCC)C12C(=O)Nc1ccc(Br)cc12` (stereo unspecified)?
M1 agonist: -0.433; Cav32 inh: -3.81*; M1 antag: 0.06; PLAP activator: 1.5

How did COC(=O)C1=C(c2cc3ccccc3s2)C[C@@H]2CC[C@H]1N2C(=O)NCc1ccc(F)cc1 do in these assays?
Cav32 inh: -3.35*

How did OCC12CO[C@@H]3c4ccccc4[C@H](OC1)N32 (stereo partly specified) do in these assays?
PLAP activator: 1

How did CNc1ccc2oc(C[C@H]3O[C@@]4(CC[C@H]3C)O[C@H]([C@H](C)C(=O)c3ccc[nH]3)[C@H](C)C[C@H]4C)nc2c1C(=O)O do in these assays?
Cav32 inh: 4.36*

How did COc1ccc(C(=O)N2CCOCC2)cc1S(=O)(=O)N1CCC(C)CC1 do in these assays?
M1 agonist: -0.36; Cav32 inh: -0.0579; M1 antag: -0.187; PLAP activator: 1

What do the screens show for `COc1ccc(P2(=O)Nc3ccccc3N2)cc1`?
M1 agonist: 8.39*; Cav32 inh: -2.11*; M1 antag: -0.298; PLAP activator: 1; M1 ag confirm: 154*; M4 ag counter: 163*

Results for CC12CN3CCN(CC(C3)C1O)C2 (stereo unspecified) ?
M1 agonist: -0.87; Cav32 inh: -0.388; M1 antag: -0.133; PLAP activator: 1

What do the screens show for `O=C(c1cc(-c2cccnc2)nc2ccc(Cl)cc12)N1CCC2(CC1)OCCO2`?
M1 agonist: 2.83*; Cav32 inh: 0.905; M1 antag: -1.06; PLAP activator: 1; M1 ag confirm: -35.2*; M4 ag counter: -90.1

What do the screens show for `O=C(c1cc(-c2cccnc2)nc2ccccc12)N1CCC2(CC1)OCCO2`?
M1 agonist: 0.678; Cav32 inh: 0.454; M1 antag: -0.143; PLAP activator: 1.2

Results for ON1C2CCCCC2N(O)C1c1ccccc1F (stereo unspecified) ?
Cav32 inh: 0.157; PLAP activator: 1.1
